Hits are enriched below; roughly 1.2% of the tested compounds scored in any of these assays.
gsp agonist = agonists of gsp mutant (McCune-Albright syndrome); gsp mutant cells, cAMP HTRF, 30 min; Potency, µM (doses to about 76.9 µM), without a hit: at the highest dose activation (cAMP increase), hits mostly activators; 0.13% of 340,000 active; AID 624287; active = well fitted activation curve with a large enough effect; inconclusive = small, poorly fitted or top-dose-only effect, or another doubt; inactive = no such curve, though single readings can be large or run the other way; cell line not stated here;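 also: phosphodiesterase inhibitor Ro 20-1724 added with compounds to block cAMP breakdown; potency is read from the fitted curve at half-maximal effect; nearly all actives have a fitted effect of over 60% in size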
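Cells stably selected in G418 were plated at 2000/well, grown 16-24 hr, then given compounds in DMSO with the PDE inhibitor […] (300 uM solution added) for 30 min at 37C; cAMP was read by HTRF.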
gsp antag = gsp mutant antagonism; 0.4% of 340,000 active; gsp-mutant cells, cAMP HTRF, 30 min; Potency, µM (doses to about 76.9 µM), for inactives: at the top dose activity change, negative = inhibition, actives largely listed as inhibitors; calls by dose curve; cell line not stated here;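 also: intracellular cAMP measured with PDE inhibitor Ro 20-1724 present during compound exposure; potency is read from the fitted curve at half-maximal effect; % is scaled to controls: 0 for no effect and ±100 for the full control effect; nearly all actives have a fitted effect of over 65% in size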
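HTRF cAMP measurement after 30 min RT detection following 30 min, 37C compound treatment alongside […] (added as 300 uM solution) in G418-selected cells seeded at 2000/well and grown 16–24 h.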
RXFP1 agonist = RXFP1 (human) receptor agonism; Q9HBX9; HEK293T-RXFP1 cAMP TR-FRET, 30 min; response scale: percent of porcine relaxin response, buffer zero; Potency, µM (top dose mostly 57.5 µM), for inactives: at the highest dose activation, most hits filed as activators; 0.3% of 370,000 active; also: potency is read from the fitted curve at half-maximal effect; % is scaled to controls: 0 for no effect and ±100 for the full control effect; nearly all actives have a fitted effect of over 60% in size
Target sequence (Q9HBX9 whole entry, looked up): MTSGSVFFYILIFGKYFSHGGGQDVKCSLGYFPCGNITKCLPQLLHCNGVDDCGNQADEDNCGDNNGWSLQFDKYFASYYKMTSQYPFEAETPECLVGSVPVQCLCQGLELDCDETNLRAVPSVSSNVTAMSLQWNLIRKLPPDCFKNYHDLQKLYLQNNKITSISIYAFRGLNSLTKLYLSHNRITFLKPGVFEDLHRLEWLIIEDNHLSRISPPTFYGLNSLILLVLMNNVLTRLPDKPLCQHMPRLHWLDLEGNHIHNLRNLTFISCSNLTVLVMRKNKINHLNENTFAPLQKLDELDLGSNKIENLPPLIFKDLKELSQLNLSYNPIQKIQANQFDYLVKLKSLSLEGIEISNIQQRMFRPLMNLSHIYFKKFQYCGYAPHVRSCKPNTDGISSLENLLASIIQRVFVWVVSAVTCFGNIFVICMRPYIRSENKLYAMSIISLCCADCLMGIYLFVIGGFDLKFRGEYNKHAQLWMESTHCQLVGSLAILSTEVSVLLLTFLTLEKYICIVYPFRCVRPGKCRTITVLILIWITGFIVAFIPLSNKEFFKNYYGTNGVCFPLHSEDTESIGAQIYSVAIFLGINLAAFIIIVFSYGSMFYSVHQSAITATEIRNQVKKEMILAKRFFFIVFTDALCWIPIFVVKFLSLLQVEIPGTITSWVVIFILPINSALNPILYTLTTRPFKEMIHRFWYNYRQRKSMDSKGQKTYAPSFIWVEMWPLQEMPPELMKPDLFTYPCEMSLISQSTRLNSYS
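HEK293 cells stably expressing RXFP1, treated 30 min at 37C with compounds plus PDE4 inhibitor Ro 20174; cAMP measured by HTRF TR-FRET. Normalized to buffer and 29 nM porcine relaxin; EC50 by Hill fit.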
CCT chaperon mod = modulators of cytosolic chaperonin (CCT/TRiC) activity | 0.3% of 360,000 active | purified chaperonin ATPase assay, HTRF ADP detection, 30 min | activity change, % (no concentration beside the values), hits read low; in the data active = activity change below about -30%; also: % is scaled to controls: 0 for no effect and ±100 for the full control effect
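Enzyme 40 or 20 nM (batch-dependent) in Tris pH 7.4/KCl/MgCl2/DTT; cpd 76 uM single point; ATP 10 uM; 30 min 37 °C; Transcreener ADP HTRF detection, 30 min RT; ratio 665/615.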
MmCpn inh = M. maripaludis TRiC chaperonin inhibition | purified Mm-Cpn ATPase, ADP Transcreener TR-FRET | Potency, µM (titrated, usually from 76.9 µM), for inactives: top-dose activity, negative = inhibition, usual class: inhibitors | 0.031% of 330,000 active | AID 504842; also: potency is read from the fitted curve at half-maximal effect; % is scaled to controls: 0 for no effect and ±100 for the full control effect; nearly all actives have a fitted effect of over 80% in size
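Quantitative HTS used 25 nM Mm-CPN and 10 uM ATP in magnesium/KCl Tris buffer, pH 7.4, with 1 mM DTT. Hydrolysis ran 30 min at 37°C; ADP was read by HTRF.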
RXFP1 antagonist = antagonists of human relaxin receptor RXFP1. 0.59% of 350,000 active. HEK293-RXFP1, relaxin-stimulated cAMP HTRF, 30 min; hits give low values. Q9HBX9. activity change, negative = inhibition, % at 57.5 µM;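 active = activity change of -60% or lower, but not beyond a set lower limit; inconclusive = change between -60% and -40%, or beyond the set limit; inactive = change above -40%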; also: % is scaled to controls: 0 for no effect and ±100 for the full control effect
* marks the source's active call; other numbers are inactive results; ? = inconclusive; . = no result given; [ ] = another dose, or the depositor's remark. Unless noted, calls follow the shape of the dose curve; as a rule, active = well fitted curve in the direction sought with a large enough effect; inconclusive = small, poorly fitted or top-dose-only effect, or another doubt; inactive = no such curve, though single readings can be large; an effect the other way counts as inactive or inconclusive.

SMILES	gsp agonist	gsp antag	RXFP1 agonist	CCT chaperon mod	MmCpn inh	RXFP1 antagonist
O=C(OCc1nnc(-c2ccccc2)o1)c1cn(-c2ccccc2)nc1-c1ccccc1	17%	-4%	0%	0	-7%	-9
CN1CCN(c2cc(N3CCN(C(=O)c4ccco4)CC3)c3c4c(onc24)-c2ccccc2C3=O)CC1	-34%	-23%	2%	-1	-10%	-20
CCC1CCCCN1CCNC(=O)C1CCN(S(=O)(=O)c2cccc3nsnc23)CC1 (stereo not given)	16%	11%	0%	-74*	0%	?
CCC(=O)OCC(=O)c1c(N)n(Cc2ccccc2)c(=O)n(C)c1=O	0%	-2%	-4%	-2	-1%	-5
Cc1ccc(S(=O)(=O)O/N=C2\CCCc3ccccc32)cc1	-3%	25%	1%	2	1%	-1
Cn1c(=O)c(=O)n(C)c2cc(S(=O)(=O)N3CCC(Cc4ccccc4)CC3)ccc21	4%	-2%	6%	1	3%	0
COc1ccccc1CNC(=O)CCCn1c(=O)c2ccccc2n(Cc2ccc(F)cc2)c1=O	.	.	1%	.	.	.
O=C(O)c1ccc(N=Nc2c(O)[nH]c3ccccc23)cc1	?	28µM*	-1%	-13	-2%	-1
COc1cc(CN2CC(=O)N(c3cccc(Cl)c3C)C2=S)cc(OC)c1OC	?	-7%	0%	0	2%	1
CSc1nc2sc3c(c2c(=S)[nH]1)CC(C)(C)OC3	18%[15.4 µM]	9%	?	0	-11%	-5
CCOc1ccc(NC(=O)CSc2ccc3nnc(-c4cccnc4)n3n2)cc1	?	15%	25µM*	-1	-20%	11
O=S(=O)(c1cccc(-c2nnc(-c3ccc(Br)cc3)o2)c1)N1CCCCCC1	0%	17%	3%	-58*	-3%	-15
O=C(CSCc1ccc(Cl)cc1)NCCSCc1ccco1	8%[15.4 µM]	-1%	-1%	-1	-2%	-24
CCOC(=O)c1oc2ccc(S(=O)(=O)n3nc(-c4ccccc4)cc3N)cc2c1C	-34%	7.9µM*	0%	-4	1%	.
CCC(=O)N1CCc2cc(S(=O)(=O)N(C)c3ccc(OC)cc3OC)ccc21	1%	-21%	-2%	0	2%	-4
Cc1cccc(N2CCN(C(=O)C3CCN(S(=O)(=O)c4cccc5nsnc45)CC3)CC2C)c1 (stereo not given)	17%	35µM*	0%	3	-2%	-8
O=C1/C(=C/c2ccccc2)SC(=S)N1CC(=O)N1CCCCC1c1cccnc1 (stereo not given)	30%	40µM*	-4%	0	0%	7
CCc1nnc(NC(=O)CSc2nc(-c3ccccc3)c(-c3ccccc3)o2)s1	-6%	4%	0%	-3	-2%	3
Cc1ccc(Cl)cc1NC(=O)c1sc2nc(-c3ccccc3)cn2c1C	.	.	2%	.	.	.
CC(C)(C)c1ccc(C(=O)CCCCl)cc1	.	.	.	.	.	-7
O=C(NCCc1c[nH]c2ccccc12)C(=O)c1c[nH]c2ccccc12	5%	-4%	3%	-87*	2%	-9
O=C(NCCCN1CCN(c2cccc(Cl)c2)CC1)c1sc2ncccc2c1-n1cccc1	.	.	3%	.	.	-22
COc1cc(C)c(C(=O)CC(=O)c2c(C)cc(OC)cc2C)c(C)c1	11%	-5%	.	-2	.	-66*
CCC(C)NC(=O)CCCc1nnc2n(CC(C)C)c(=O)c3sccc3n12 (stereo not given)	.	.	20%	.	.	3
CN(C)S(=O)(=O)c1ccc2c(c1)/C(=C/c1cc3c([nH]1)CCCC3)C(=O)N2	.	10µM*	-1%	-1	-4%	.
SMILES	gsp agonist	gsp antag	RXFP1 agonist	CCT chaperon mod	MmCpn inh	RXFP1 antagonist
O=C(NCCCCc1ccccc1)c1nn(-c2ccccc2)nc1CO	.	.	0%	.	.	-69*
Nc1c(C(=O)Nc2ccc(Cl)cc2)sc2nc(N3CCOCC3)c3c(c12)CCCC3	10µM*	-2%	9%	-2	-4%	29
Cc1ccc(N(CC(=O)NCCc2ccc(F)cc2)S(=O)(=O)c2ccc(Cl)c([N+](=O)[O-])c2)c(C)c1	-31%	25µM*	1%	1	0%	-16
CN1CCN(Cc2c(O)ccc3c(=O)c(Oc4ccccc4Cl)c(C(F)(F)F)oc23)CC1	-42%	-9%	2%	1	-4%	-31
CC(C)c1ccc(OCC(=O)Nc2cccc(C(=O)Nc3ccccc3C(=O)O)c2)cc1	0%[15.4 µM]	-7%	0%	0	3%	-66*
CCOc1ccc(-n2ccnc(SCC(=O)NCc3cccc(OC)c3)c2=O)cc1	10µM*	3%	4%	0	?	-17
COc1ccc2c(c1)c(CC(=O)NCc1cc([N+](=O)[O-])ccc1O)c(C)n2C(=O)c1ccc(Cl)cc1	8%	35µM*	5%	-1	-1%	-84*
Cc1ccc(C)c(NS(=O)(=O)c2ccc3c(c2)CCCN3C(=O)C2CCC2)c1	.	.	0%	.	.	-63*
Cc1cc(OC(C)C(=O)N(Cc2ccc(N(C)C)cc2)Cc2ccco2)ccc1Cl (stereo not given)	.	.	-3%	.	.	-15
COc1ccccc1Nc1cc(C)nc2nc(-c3ccccc3)nn12	.	.	0%	.	.	-30
N=c1nc2n(cc1F)C1OC(CO)C(O)C1O2 (stereo not given)	8%	4%	.	-48*	.	-4
Cc1cc(C(=O)N2CCCC(N3CCN(c4cccc(C(F)(F)F)c4)CC3)C2)no1 (stereo not given)	-40%	4%	0%	1	-2%	-14
CN(Cc1ccccc1F)c1nc(-c2cccs2)nc2ccccc12	19%[15.4 µM]	11µM*	2%	-6	-15%	-28
COCCN(C(=O)CSc1nc2ccc(C)cc2[nH]1)c1c(N)n(Cc2ccccc2)c(=O)[nH]c1=O	?	-3%	4%	-39*	2%	-7
CCOC(=O)N1CCN(C(=O)CSc2ccc3nnc(-c4cccnc4)n3n2)CC1	?	-7%	14µM*	-2	1%	-1
Cc1ccc(N2CC(C(=O)NCC3CCCO3)CC2=O)cc1Cl (stereo not given)	13%	-5%	1%	-143*	1%	1
O=C(N/N=C/c1ccccn1)C1CC1	2%	-3%	3%	4	-20%	-10
c1nc(NCC2CCCO2)c2[nH]cnc2n1 (stereo not given)	0%	2%	.	-2	.	20
Cc1cccc(N(C)C(=O)CCNS(=O)(=O)c2ccc3c(c2)CCN3C(=O)C2CC2)c1	.	.	2%	.	.	.

Assay outcomes: PubChem, National Center for Advancing Translational Sciences (NCATS)
